Assay outcomes: PubChem, National Center for Advancing Translational Sciences (NCATS)
USP1-UAF1 inh: Inhibitors of USP1/UAF1: Primary Screen. Ubiquitin carboxyl-terminal hydrolase 1 (Homo sapiens), O94782. recombinant USP1/UAF1, Ub-Rhodamine cleavage fluorescence. Potency, µM (titrated, usually from 57.1 µM), for the others: at the top dose activity change, negative = inhibition, usual class: inhibitors. 390,000 tested, 0.23% active. AID 743255, 2014; also: % is scaled to controls: 0 for no effect and ±100 for the full control effect; nearly all actives have a fitted effect of over 60% in size
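1 nM enzyme complex + cpd, 15 min RT; start with Ub-Rho 150nM final; kinetic fluorescence ex 480/em 540, 6 reads q60 s. Buffer 50mM HEPES pH 7.8, 0.5mM EDTA, 0.1 mg/ml BSA, 1mM TCEP, 0.01% Tween-20.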
EPAC1 antagonist: qHTS for Antagonist of cAMP-regulated guanine nucleotide exchange factor 3 (EPAC1): primary screen | Rap guanine nucleotide exchange factor 3 (Homo sapiens), O95398 | 360,000 tested, 0.14% active | EPAC1 GEF assay, Rap1b-BODIPY-GDP exchange fluorescence | Potency, µM (highest dose often 115 µM), without a hit: at the top dose activity change, negative = inhibition, usual class: inhibitors;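 also: plate controls were vehicle for no effect and positive control for full effect; nearly all actives have a fitted effect of over 50% in size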
Target sequence (O95398 whole entry, looked up): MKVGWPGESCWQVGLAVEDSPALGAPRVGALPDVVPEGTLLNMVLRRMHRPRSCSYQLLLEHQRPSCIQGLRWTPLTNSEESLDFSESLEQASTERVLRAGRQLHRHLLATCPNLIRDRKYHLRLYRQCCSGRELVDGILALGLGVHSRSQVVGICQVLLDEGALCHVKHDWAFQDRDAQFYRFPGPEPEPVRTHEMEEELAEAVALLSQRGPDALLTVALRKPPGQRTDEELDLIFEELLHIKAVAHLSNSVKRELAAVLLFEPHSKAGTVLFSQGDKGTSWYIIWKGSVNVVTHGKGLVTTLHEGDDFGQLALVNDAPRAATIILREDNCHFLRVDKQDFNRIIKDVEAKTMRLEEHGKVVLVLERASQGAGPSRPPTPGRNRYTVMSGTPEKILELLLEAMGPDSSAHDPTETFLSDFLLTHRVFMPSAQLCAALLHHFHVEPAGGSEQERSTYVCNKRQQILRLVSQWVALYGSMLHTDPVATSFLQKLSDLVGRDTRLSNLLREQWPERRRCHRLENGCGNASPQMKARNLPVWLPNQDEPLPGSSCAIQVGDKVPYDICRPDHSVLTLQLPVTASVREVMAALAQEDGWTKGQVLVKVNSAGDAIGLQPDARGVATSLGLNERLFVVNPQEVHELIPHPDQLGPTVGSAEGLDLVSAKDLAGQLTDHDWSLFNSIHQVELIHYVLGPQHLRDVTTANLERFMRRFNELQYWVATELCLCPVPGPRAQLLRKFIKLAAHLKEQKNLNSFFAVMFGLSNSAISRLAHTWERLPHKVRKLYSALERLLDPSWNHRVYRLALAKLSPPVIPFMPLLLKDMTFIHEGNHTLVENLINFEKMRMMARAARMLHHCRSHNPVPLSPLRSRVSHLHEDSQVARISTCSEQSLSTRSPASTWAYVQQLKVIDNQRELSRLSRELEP
EPAC2 ag: qHTS for Agonist of cAMP-regulated guanine nucleotide exchange factor 4 (EPAC2): primary screen. Potency, µM (titrated, usually from 154 µM), for inactives: at the top dose activation, hits mostly activators. EPAC2 activation, biochemical qHTS; response scale: 100% = 6.5 mM cAMP response. Rap guanine nucleotide exchange factor 4 (Homo sapiens), Q8WZA2. 360,000 tested, 0.079% active; also: nearly all actives have a fitted effect of over 50% in size
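Readout is BODIPY fluorescence (480 nm excitation, 540 nm emission), which falls as labeled GDP is exchanged off Rap1B. EPAC2 at 100 nM acted on 250 nM RAP1B-BODIPY-GDP with 50 uM GDP present.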
EPAC2 antag: qHTS for Antagonist of cAMP-regulated guanine nucleotide exchange factor 2 (EPAC2): primary screen | Rap guanine nucleotide exchange factor 4 (Homo sapiens), Q8WZA2 | EPAC2 GEF exchange of Rap1B-BODIPY-GDP, fluorescence | Potency, µM (top dose mostly 114 µM), without a hit: at the highest dose activity, negative = inhibition, most hits filed as inhibitors | 360,000 tested, 0.18% active | AID 720708, 2013; also: % is scaled to controls: 0 for no effect and ±100 for the full control effect; nearly all actives have a fitted effect of over 45% in size
EPAC1 ag: qHTS for Agonist of cAMP-regulated guanine nucleotide exchange factor 3 (EPAC1): primary screen; Rap guanine nucleotide exchange factor 3 (Homo sapiens), O95398; EPAC1 agonist qHTS, biochemical assay; response scale: 100% = response to 6.5 mM cAMP; Potency, µM (top dose mostly 154 µM), for the others: at the top dose activation, hits mostly activators; 360,000 tested, 0.073% active; AID 720707, 2013; also: nearly all actives have a fitted effect of over 60% in size
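Compounds were pinned as a concentration titration into mixtures of EPAC1 (100 nM), BODIPY-GDP-loaded Rap1B (250 nM) and GDP (50 uM). After 5 min at room temperature, fluorescence was followed for 30 min; activity was scaled to 6.5 mM cAMP.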
ALOX12 inh: Primary qHTS assay for inhibitors of human arachidonate 12S-lipoxygenase (ALOX12): Round 2. purified 12hLO, xylenol orange hydroperoxide absorbance. 580,000 tested, 1.1% active. Potency, µM (titrated, usually from 108 µM), inactives show at the highest dose activity change, negative = inhibition, most hits filed as inhibitors; also: % is scaled to controls: 0 for no effect and ±100 for the full control effect
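Purified human 12hLO (150 nM final) in 25 mM Hepes, 0.01% Triton X-100, pH 7.0 was preincubated 15 min at room temperature with compound. Then 40 uM arachidonic acid was added, 30 min. Hydroperoxide was read by Fe-XO absorbance ratio 573/405 nm.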
* marks the source's active call; other numbers are inactive results; ? = inconclusive; . = no result given; [ ] = remark or other dose. In the library only some 1.3% were active in any assay of this set; here they are far more common. Calls follow the shape of the dose curve; as a rule, active = well fitted curve in the direction sought with a large enough effect; inconclusive = small, poorly fitted or top-dose-only effect, or another doubt; inactive = no such curve, though single readings can be large; an effect the other way counts as inactive or inconclusive. Potency is read from the fitted curve at half-maximal effect.

SMILES	USP1-UAF1 inh	EPAC1 antagonist	EPAC2 ag	EPAC2 antag	EPAC1 ag	ALOX12 inh
COc1ccc2c(c1)c(C(=O)O)c(C)n2CC(C)C	-9%	15%	8%	4%	-9%	10%
Cc1ccc(N2C(=O)NC(=O)/C(=C\c3cc(C)n(-c4ccc(C(=O)O)cc4)c3C)C2=O)cc1	-8%	-2%	-1%	-6%	-2%	?
COC(=O)C1=C(C)NC(=S)NC1c1ccc(N(CCCl)CCCl)cc1Cl (configuration not stated)	-16%	-17%	12%	8%	4%	35µM*
Cn1cc(/C=C2\C(=O)NC(=O)N(c3ccccc3)C2=O)c2ccccc21	?	-9%	100µM*	44%	-1%	52%
COc1ccc2[nH]c(C)c(CCNCc3cn(C)c4ccccc34)c2c1	-10%	-10%	23%	20%	9%	5.6µM*
c1ccc(CN2CCCC3(CC(c4ccccn4)=NO3)C2)nc1 (configuration not stated)	.	.	.	.	.	-3%[6.33 µM]
CN1CC2(C1)C(=O)N(C)C(=O)[C@@H]1C[C@@H](O)CN12	.	.	.	.	.	5%[176 µM]
Cc1ccccc1S(=O)(=O)N1[C@H]2CC[C@@H]1c1cnc(-c3ccccc3)nc1C2	.	.	.	.	.	1%
COc1ccc(CCNCc2ccccc2)cc1	-10%	-6%	8%	8%	1%	?
Cc1ccc(CNCCc2c[nH]c3ccccc23)c(C)c1	.	.	.	.	.	13µM*
Cc1ccsc1C(=O)N1CCC2(CC1)NCc1ccccc1-n1ccnc12	.	.	.	.	.	2%
O=C(O)Cn1cc(/C=C2\C(=O)NC(=O)N(c3ccc(Cl)cc3)C2=O)c2ccccc21	-21%	-24%	4%	-24%	5%	?
CC(C)NC(=O)OC[C@H]1C[C@@H]2CCN1C[C@@H]2c1cc(C2CCCC2)nc(-c2ccncc2)n1	.	.	.	.	.	28µM*
ClC1=C(Cl)[C@]2(Cl)[C@@H]3[C@@H](Cl)[C@H]4O[C@H]4[C@@H]3C1(Cl)C2(Cl)Cl	.	.	.	.	.	1%
O=c1c2ccccc2nc(/C=C/c2ccccc2F)n1-c1ccccc1O	-16%	-10%	30%	-13%	-6%	11µM*
CC(C)CC(=O)N1CCC2(CC1)c1nccn1-c1ccccc1CN2C	.	.	.	.	.	23%
CCn1c(O)c(/C=N/NC(=O)c2ccncc2)c(=O)n(CC)c1=S	?	69%	?	8%	56µM*	-29%
CN1CCN(c2ccc(C#N)cn2)CC1	.	.	.	.	.	23%
CCOC(=O)C1(c2ccccc2)CCN(CCC(=O)Nc2cccc(Br)c2)CC1	-17%	-14%	22%	-22%	10%	20µM*
COc1cc(/C=C2\C(=O)NC(=O)N(c3ccccc3)C2=O)cc(OC)c1O	-4%	-5%	-9%	-11%	6%	?
CCOC(=O)[C@]12Cc3cc(Cl)ccc3[C@H]1N(C1CCCCC1)C(=O)c1cc(OC)ccc12	.	-19%	8%	?	-7%	45µM*
Cc1ccccc1C(=O)N1CCC2(CC1)c1nccn1-c1ccccc1CN2CC(C)C	.	.	.	.	.	-1%
Cc1cc(/C=C2\C(=O)NC(=O)N(c3ccc(Cl)cc3)C2=O)c(C)n1-c1sc2c(c1C#N)CCCC2	?	50µM*	-11%	-10%	-9%	11µM*
Cn1c(O)c(/C=N/NC(=O)c2ccncc2)c(=O)n(C)c1=S	-14%	0%	9%	5%	15%	250%
CN(C)c1ccc(CCN2CCOCC2)cc1	-21%	-2%	4%	10%	-18%	2%
SMILES	USP1-UAF1 inh	EPAC1 antagonist	EPAC2 ag	EPAC2 antag	EPAC1 ag	ALOX12 inh
CCOC(=O)[C@]12Cc3ccc(C)cc3[C@H]1N(C1CCCCC1)C(=O)c1ccccc12	.	-10%	-1%	?	5%	?
COCCCn1c(N)c(C(=O)OCCOC)c2nc3ccccc3nc21	-7%	2%	-1%	-3%	2%	0%
Clc1cccc(CNCCc2c[nH]c3ccccc23)c1	-14%	-13%	15%	-1%	9%	4.5µM*
COc1ccc(CNCCc2c(C)[nH]c3ccc(OC)cc23)c(F)c1	.	.	.	.	.	1.6µM*
Cc1cc(/C=C2/C(=O)NC(=O)N(c3ccccc3)C2=O)c(C)n1-c1ccc(F)cc1	-6%	-26%	-1%	11%	0%	-7%
CCN1CCCCC12Cc1ccccc1CN(C(=O)Cc1ccccc1)C2 (configuration not stated)	.	.	.	.	.	6.3µM*
CCOC(=O)c1c(NS(=O)(=O)c2ccccc2)n(CCCOC)c2nc3ccccc3nc12	1.8µM*	7.9µM*	23%	?	7%	?
O=C(NC1CCCCC1)OC[C@H]1C[C@@H]2CCN1C[C@@H]2c1cc(C2CCCC2)nc(-c2ccncc2)n1	.	.	.	.	.	32µM*
CC1Oc2cc3c(-c4c(O)cc(O)c5c(O)c6c(cc45)OC(C)C(C)C6=O)c(O)cc(O)c3c(O)c2C(=O)C1C (configuration not stated)	13µM*	?	-6%	33%	-39%	.
O=C(NCc1ccccc1)[C@H]1CN2CCC1C[C@@H]2Cn1cc(-c2ccccc2)nn1 (some centres not stated)	.	.	.	.	.	29%[176 µM]
CCCCCn1c(NC(=O)c2ccco2)c(C(=O)OCC)c2nc3ccccc3nc21	7.1µM*	50µM*	6%	40µM*	-15%	.
COc1ccc(CC(C)N)cc1 (configuration not stated)	.	.	.	.	.	5%
COc1ccc(CCNCc2cccc(Br)c2)cc1	.	.	.	.	.	1.3µM*
COc1ccc(CCNCc2ccc(Br)cc2)cc1	.	.	.	.	.	22µM*
NC1(C(=O)O)CCCc2ccc(N(CCCl)CCCl)cc21 (configuration not stated)	-22%	-2%	12%	-4%	14%	-13%
O=C1NC[C@H]2CN(Cc3cccs3)CCN12	.	.	.	.	.	0%[176 µM]
CC1=Nc2ccccc2/C1=C/c1c(O)[nH]c(=O)[nH]c1=O	?	-24%	7%	-2%	20%	28µM*
